From ChEMBL document CHEMBL1961873, “Compounds: GSK PKIS; Assays: Nanosyn kinase panel” (2012)

molecular target: T1, cGMP-dependent protein kinase 1 (Homo sapiens) (UniProt Q13976); details: at 1 µM
T1 sequence (whole entry): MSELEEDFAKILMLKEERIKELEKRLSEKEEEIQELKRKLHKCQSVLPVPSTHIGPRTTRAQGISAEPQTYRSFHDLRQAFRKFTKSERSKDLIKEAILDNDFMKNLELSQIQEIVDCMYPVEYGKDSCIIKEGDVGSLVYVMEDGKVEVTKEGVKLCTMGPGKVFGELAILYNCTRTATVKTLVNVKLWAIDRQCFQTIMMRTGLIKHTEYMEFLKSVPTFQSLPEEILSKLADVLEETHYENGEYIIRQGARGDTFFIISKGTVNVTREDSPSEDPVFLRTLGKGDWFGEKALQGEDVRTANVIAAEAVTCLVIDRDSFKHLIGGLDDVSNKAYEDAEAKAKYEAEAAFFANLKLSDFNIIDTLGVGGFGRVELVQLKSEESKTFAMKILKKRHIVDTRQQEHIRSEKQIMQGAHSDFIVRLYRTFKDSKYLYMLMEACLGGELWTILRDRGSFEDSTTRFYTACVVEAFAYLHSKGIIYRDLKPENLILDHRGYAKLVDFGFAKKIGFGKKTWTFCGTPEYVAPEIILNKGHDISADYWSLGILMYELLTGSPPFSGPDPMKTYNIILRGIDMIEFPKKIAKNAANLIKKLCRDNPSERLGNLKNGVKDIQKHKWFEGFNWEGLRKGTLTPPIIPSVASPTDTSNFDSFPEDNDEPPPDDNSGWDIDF
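Note: listed percent inhibition of PRKG1 is a mean value.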

Row | Structure (SMILES) | inhibition
1 | c1ccc(COc2ccc(Nc3ncnc4ccc(-c5ccco5)cc34)cc2)cc1 | 0.71%
2 | COC(=O)Nc1nc2ccc(S(=O)(=O)c3ccc(NC(=O)Nc4cc(C(F)(F)F)ccc4F)cc3)cc2[nH]1 | 3.86%
3 | CN(C)CCOc1ccc(-c2nc(-c3ccncc3)c(-c3ccc4c(c3)CC/C4=N\O)[nH]2)cc1 | 6.12%
4 | CS(=O)(=O)CCNCc1ccc(-c2ccc3ncnc(Nc4ccc(OCc5ccccc5)c(C(F)(F)F)c4)c3c2)o1 | 0.85%
5 | COc1cc2ncn(-c3cc(OCc4ccccc4C(F)(F)F)c(C(=O)N(C)C)s3)c2cc1OC | 0.77%
6 | CC(C)COC(=O)c1ccc2c(c1)/C(=C/Nc1ccc(S(N)(=O)=O)cc1)C(=O)N2 | 14.3%
7 | CCc1nn2ncccc2c1-c1ccnc(NC2CC2)n1 | 3.59%
8 | CN1CCC(n2cnc(-c3ccc(F)cc3)c2-c2ccnc(Nc3ccccc3)n2)CC1 | 3.29%
9 | FC(F)(F)c1cccc(-c2nn3ncccc3c2-c2ccnc(Nc3ccc4c(c3)OCCO4)n2)c1 | 2.81%
10 | COc1ccc2[nH]c3c4[nH]c5ccc(OC)cc5c4c4c(c3c2c1)C(=O)NC4=O | 35%
11 | CNC(=O)c1cccc(C#Cc2cncnc2Nc2ccc(OCc3cccc(F)c3)c(Cl)c2)c1 | 3.3%
12 | COc1cc(N2CCN(C(C)C)CC2)ccc1Nc1nc(Nc2ccc(F)cc2C(N)=O)c2cc[nH]c2n1 | 55%
13 | Fc1ccc(-c2cc(-c3c[nH]nc3-c3ccccn3)ccn2)cc1 | 4.77%
14 | COc1cc2c(cc1Nc1nc(Nc3ccsc3C(N)=O)c3cc[nH]c3n1)N(C(=O)CN(C)C)CCC2(C)C | 8.75%
15 | Fc1ccc(-c2nn3ccccc3c2-c2ccncc2)cc1 | 5.24%
16 | CCCN(CCS(C)(=O)=O)Cc1ccc(-c2ccc3ncnc(Nc4ccc(OCc5cccc(F)c5)c(Cl)c4)c3c2)o1 | 1.47%
17 | COc1cc(/C=N/Nc2ncnc3[nH]ncc23)ccc1O | 14.8%

Row | Structure (SMILES) | inhibition
18 | c1cc(-c2cnn3nc(N4CCOCC4)ccc23)nc(NC2CC2)n1 | 6.68%
19 | CN1CCC(n2cnc(-c3ccc(F)cc3)c2-c2ccnc(N)n2)CC1 | 9.09%
20 | Fc1ccc(-c2nn3ncccc3c2-c2ccnc(Nc3ccc4c(c3)OCCO4)n2)cc1 | 4.25%
21 | COc1ccc(-c2oc3ncnc(N)c3c2-c2ccc(NC(=O)Nc3cc(C(F)(F)F)ccc3F)cc2)cc1 | 3.73%
22 | CCN(CC)S(=O)(=O)c1ccc(OC)c(Nc2ncc(-c3ccccc3)o2)c1 | 0.61%
23 | Cc1ccc(O)cc1Nc1ccnc2cc(-c3ccccn3)ccc12 | 1.99%
24 | COc1ccc(-c2nn3ncccc3c2-c2ccnc(Nc3ccc4c(c3)OCCO4)n2)cc1 | -2.7%
25 | COc1cccc(-n2ncc3c(N/N=C/c4ccc(F)cc4)ncnc32)c1 | 4.15%
26 | CC1=C(C(=O)Nc2cc(Cl)c3[nH]ncc3c2)C(c2ccc(C(F)(F)F)cc2)CC(=O)N1 (centres undefined) | 67.9%
27 | COc1cccc(-c2c[nH]c3c(N/N=C/c4ccncc4)ncnc23)c1 | 4.69%
28 | CC(C)(CO)CNC(=O)c1ccc2c(c1)/C(=N/Nc1ccc(S(N)(=O)=O)cc1)C(=O)N2 | 11.8%
29 | NS(=O)(=O)c1ccc(N/N=C2\C(=O)Nc3ccc4ncccc4c32)cc1 | 22.6%
30 | CCn1c(-c2nonc2N)nc2cnc(Oc3cccc(NC(=O)c4ccc(N(C)C)cc4)c3)cc21 | 73%
31 | c1ccc(-c2nc3n(c2-c2ccc4c(c2)OCO4)CCC3)nc1 | 2.75%
32 | NC(=O)c1sc(-n2cnc3ccc(C(F)(F)F)cc32)cc1OCc1ccccc1Br | 8.39%
33 | COc1ccc(-c2cc3c(N)ncnc3o2)cc1 | 0.25%
34 | N#Cc1c(NC(=O)c2ccc(F)cc2)sc2c1CCCC2 | 1.54%
